# From PubChem BioAssay (Tox21)
# Unmarked numbers belong to inactive results. Inconclusive results are not listed. Where a call stands in place of a potency, no number is given. Calls of active or inactive are those of the source. Unless noted, calls follow the shape of the dose curve; as a rule, active = well fitted curve in the direction sought with a large enough effect in the repeat runs; inconclusive = weak or mixed curves; inactive = no such curve, though single readings can be large; an effect the other way counts as inactive or inconclusive.
# What was measured:
# [1] = qHTS assay for small molecule agonists of the p53 signaling pathway (AID 651631; calls by dose curve; also: nearly all actives have a fitted effect of over 15% in size; also: potency is read from the fitted curve at half-maximal effect)
# How it was run: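 Readout was fluorescence from the LiveBLAzer FRET substrate, applied for 2 h at room temperature after 16 h compound exposure at 37 °C. Cells were the p53RE-bla HCT-116 line, with beta-lactamase driven by p53 response elements.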
# [2] = qHTS assay for small molecules that induce genotoxicity in human embryonic kidney cells expressing luciferase-tagged ATAD5 (AID 651632); also: nearly all actives have a fitted effect of over 15% in size; also: potency is read from the fitted curve at half-maximal effect
# How it was run: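 ATAD5-luc HEK293T, 2,000 cells/well; cpd or DMSO pin-transferred; 16 hr, 37C/5% CO2; Amplite 30 min RT; luminescence.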
# [3] = qHTS assay for small molecule agonists of the p53 signaling pathway - cell viability (AID 651633; calls by dose curve; also: series mostly up to about 83 µM; nearly all actives have a fitted effect of over 30% in size)
# How it was run: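 p53RE-bla cells, seeded at 4,000 per well and rested 5 h at 37 C/5% CO2, received compounds in DMSO for 16 h at 37 C. CellTiter-Glo was then added, and luminescence was read after 30 min at room temperature to gauge cytotoxicity.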
# [4] = qHTS assay for small molecules that induce genotoxicity in human embryonic kidney cells expressing luciferase-tagged ATAD5 - cell viability (AID 651634; calls by dose curve; also: nearly all actives have a fitted effect of over 25% in size; also: potency is read from the fitted curve at half-maximal effect)
# How it was run: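 Fluorescence from CellTiter-Fluor, reporting protease activity within live cells, served as the viability read-out. HEK293T cells carrying luciferase-tagged ATAD5 had been treated with compound for 15.5 hr at 37C.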
# [5] = qHTS assay for small molecule disruptors of the mitochondrial membrane potential - cell viability (AID 720634; calls by dose curve;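 also: human HepG2 liver cancer cells; series mostly up to about 83 µM; nearly all actives have a fitted effect of over 20% in size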)
# How it was run: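 Cells: HepG2, 2,000/well, attached overnight. Compound 1 hr, 37 C/5% CO2. +m-MPI dye, +CellTiter-Glo 30 min RT. Readout: luminescence (ATP).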
# [6] = qHTS assay for small molecule disruptors of the mitochondrial membrane potential (AID 720635); also: potency is read from the fitted curve at half-maximal effect
# How it was run: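 HepG2 cells (2,000/well) attached overnight at 37C, then took compound for 1 hr at 37C, 5% CO2. Mito-MPS dye was added for 30 min; fluorescence was read at 490/535 nm (monomers) and 540/590 nm (aggregates).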
# [7] = qHTS assay to test for compound auto fluorescence at 590 nm (red) in HepG2 cells (AID 720674)
# How it was run: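 Compound auto-fluorescence is scored relative to Rose Bengal sodium, measured at 540/590 nm in live HepG2 cultures after 1 hr compound contact (37 C, 5% CO2).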
# [8] = qHTS assay to test for compound auto fluorescence at 535 nm (green) in HepG2 cells (AID 720675)
# [9] = qHTS assay to test for compound auto fluorescence at 460 nm (blue) in HEK293 cells (AID 720678)
# How it was run: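 HEK293 cells (2,000/well, medium with 10% dialyzed FBS) attached 4-5 hr, then exposed to compound overnight at 37C, 5% CO2. Blue fluorescence read at 405/460 nm, with triamterene as reference fluorophore.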
# [10] = qHTS assay to test for compound auto fluorescence at 590 nm (red) in HEK293 cells (AID 720679)
# How it was run: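 HEK293 cells (2,000/well, 10% dialyzed FBS) attached 4-5 hr, then dosed with compound or DMSO and incubated overnight at 37C, 5% CO2. Red fluorescence read at 540/590 nm, Rose Bengal sodium as reference fluorophore.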
# [11] = qHTS assay to test for compound auto fluorescence at 535 nm (green) in HEK293 cells (AID 720680)
# [12] = qHTS assay to test for compound auto fluorescence at 535 nm (green) in HEK293 cell free culture (AID 720682)
# How it was run: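 Compounds were pin-transferred into cell-free DMEM with 10% FBS, and green fluorescence was read at excitation 485 nm and emission 535 nm. Intensities were expressed as fluorescein-equivalent values.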
# [13] = qHTS assay to test for compound auto fluorescence at 590 nm (red) in HEK293 cell free culture (AID 720683)
# How it was run: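 Tox21 10K library compounds were pinned into cell-free DMEM with 10% FBS and fluorescence was read at excitation 540 nm. Activity is expressed as Rose Bengal sodium equivalency.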
# [14] = qHTS assay to test for compound auto fluorescence at 590 nm (red) in HepG2 cell free culture (AID 720684)
# How it was run: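 Measured in medium alone (MEM containing 10% FBS) following pintool addition of compound; emission at 590 nm with 540 nm excitation, referenced to Rose Bengal sodium.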
# [15] = qHTS assay to test for compound auto fluorescence at 460 nm (blue) in HepG2 cell free culture (AID 720685)
# How it was run: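 Compound (23 nL) or DMSO pinned into cell-free MEM with 10% FBS; blue fluorescence read at 405/460 nm excitation/emission, expressed as auto-fluorescence equivalency to triamterene.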
# [16] = qHTS assay to test for compound auto fluorescence at 535 nm (green) in HepG2 cell free culture (AID 720686)
# [17] = qHTS assay to test for compound auto fluorescence at 460 nm (blue) in HepG2 cells (AID 720687)
# How it was run: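 Cells (2,000/well in MEM with 10% FBS) attached overnight at 37 C, then were exposed to compound or DMSO for 1 hr at 37 C, 5% CO2. Fluorescence read at Ex/Em 405/460 nm, expressed as triamterene-equivalent signal.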
# [18] = target: Glucocorticoid receptor (Homo sapiens) (UniProt P04150); assay: qHTS assay to identify small molecule agonists of the glucocorticoid receptor (GR) signaling pathway (AID 720691; active = well fitted activation curve with a large enough effect in the signal ratio in the repeat runs, not every such curve was filed as active; the % refers to the signal ratio)
# Glucocorticoid receptor (Homo sapiens), sequence (P04150 whole entry, looked up): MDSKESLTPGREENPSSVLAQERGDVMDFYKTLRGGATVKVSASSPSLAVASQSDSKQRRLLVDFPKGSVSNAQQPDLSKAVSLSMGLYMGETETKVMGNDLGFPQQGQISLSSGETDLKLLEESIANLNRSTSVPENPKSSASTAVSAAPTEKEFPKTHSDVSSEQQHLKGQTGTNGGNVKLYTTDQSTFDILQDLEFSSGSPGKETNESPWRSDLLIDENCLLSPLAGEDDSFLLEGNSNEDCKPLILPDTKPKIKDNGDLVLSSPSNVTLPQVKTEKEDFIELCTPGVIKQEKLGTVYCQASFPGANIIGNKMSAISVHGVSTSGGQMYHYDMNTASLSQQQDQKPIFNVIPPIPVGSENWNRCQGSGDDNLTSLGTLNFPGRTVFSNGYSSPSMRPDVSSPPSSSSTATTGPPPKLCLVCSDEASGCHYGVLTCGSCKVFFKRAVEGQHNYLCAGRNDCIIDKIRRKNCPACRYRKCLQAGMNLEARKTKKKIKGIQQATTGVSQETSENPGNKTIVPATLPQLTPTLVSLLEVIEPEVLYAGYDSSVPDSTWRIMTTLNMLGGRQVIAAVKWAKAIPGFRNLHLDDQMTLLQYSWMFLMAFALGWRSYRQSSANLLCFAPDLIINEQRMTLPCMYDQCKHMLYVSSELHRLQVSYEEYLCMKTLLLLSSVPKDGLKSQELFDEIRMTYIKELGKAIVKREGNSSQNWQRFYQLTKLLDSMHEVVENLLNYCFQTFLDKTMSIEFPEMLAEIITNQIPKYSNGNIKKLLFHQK
# How it was run: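 Fluorescence intensity from LiveBLAzer B/G FRET substrate (2 h, room temperature) reports beta-lactamase expression driven by the glucocorticoid response element in GR-bla HeLa cells after 18 h compound exposure at 37 C.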
# [19] = qHTS assay to test for compound auto fluorescence at 460 nm (blue) in HEK293 cell free culture (AID 720681)
# How it was run: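 Test compounds were pinned into cell-free culture medium (DMEM with 10% FBS) and fluorescence was read directly at Ex/Em 405/460 nm. Signals were expressed as fluorescence equivalents of triamterene, with DMSO vehicle as control.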
# [20] = target: Glucocorticoid receptor (Homo sapiens) (UniProt P04150); assay: qHTS assay to identify small molecule antagonists of the glucocorticoid receptor (GR) signaling pathway (AID 720692; active = well fitted inhibition curve with a large enough effect in the signal ratio in the repeat runs, not every such curve was filed as active; the % refers to the signal ratio)
# How it was run: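 HeLa GR-bla cells; cmpd + dex 5 nM final, 18 h 37 C; LiveBLAzer B/G FRET substrate 2 h RT; fluorescence intensity read. Antagonist mode, qHTS.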
smiles,measurement,setting,value
CC(CCc1ccccc1)NCC(O)c1ccc(O)c(C(N)=O)c1 (configuration not stated),Potency,[1],inactive
same,Potency,[2],inactive
same,Potency,[3],inactive
same,Potency,[4],inactive
same,Potency,[5],inactive
same,Potency,[6],inactive
same,Potency,[7],inactive
same,Potency,[8],inactive
same,Potency,[9],inactive
same,Potency,[10],inactive
same,Potency,[11],inactive
same,Potency,[12],inactive
same,Potency,[13],inactive
same,Potency,[14],inactive
same,Potency,[15],inactive
same,Potency,[16],inactive
same,Potency,[17],inactive
same,Potency,[18],inactive
COC(=O)Nc1nc2ccc(C(=O)c3ccccc3)cc2[nH]1,Potency,[1],160 nM (active)
same,Potency,[2],3.2 µM (active)
same,Potency,[3],inactive
same,Potency,[4],inactive
same,Potency,[5],inactive
same,Potency,[6],2.27 µM (active)
same,"fluorescence, relative to Rose Bengal",[7],-0.678% [at 18.6 µM]
same,"fluorescence, % of fluorescein control",[8],0.0492% [at 18.6 µM]
same,"fluorescence, % of triamterene",[9],0.0612% [at 18.6 µM]
same,"fluorescence, % of fluorescent control",[10],0.41% [at 18.6 µM]
same,"fluorescence, % of fluorescein",[11],-0.035% [at 18.6 µM]
same,"fluorescence, % of fluorescent control",[19],-0.0403% [at 18.6 µM]
same,activity change,[12],"-0.0263% [at 18.6 µM, hits give high values]"
same,"fluorescence, % of fluorescent control",[13],0.0057% [at 18.6 µM]
same,"fluorescence, % of Rose Bengal",[14],0.103% [at 18.6 µM]
same,"fluorescence, % of fluorescent control",[17],0.116% [at 18.6 µM]
same,Potency,[18],inactive
O=C(/C=C/c1ccc(O)c(O)c1)O[C@@H](C(=O)O)[C@@H](OC(=O)/C=C/c1ccc(O)c(O)c1)C(=O)O,Potency,[1],inactive
same,Potency,[2],inactive
same,Potency,[3],inactive
same,Potency,[4],inactive
same,Potency,[5],inactive
same,Potency,[6],inactive
same,Potency,[8],inactive
same,Potency,[10],inactive
same,Potency,[11],inactive
same,Potency,[12],inactive
same,Potency,[14],inactive
same,Potency,[15],inactive
same,Potency,[16],inactive
same,Potency,[17],inactive
same,Potency,[18],inactive
same,Potency,[20],inactive
c1ccc(SSc2ccccc2)cc1,Potency,[1],inactive
same,Potency,[2],inactive
same,Potency,[3],inactive
same,Potency,[4],inactive
same,Potency,[5],inactive
same,Potency,[6],inactive
same,Potency,[7],inactive
same,Potency,[8],inactive
same,Potency,[10],inactive
same,Potency,[11],inactive
same,Potency,[12],inactive
same,Potency,[14],inactive
same,Potency,[15],inactive
same,Potency,[16],inactive
same,Potency,[17],inactive
same,Potency,[18],inactive
Clc1nnc(Cl)c2ccccc12,Potency,[1],inactive
same,Potency,[2],inactive
same,Potency,[3],inactive
same,Potency,[4],inactive
same,Potency,[5],inactive
same,Potency,[7],inactive
same,Potency,[8],inactive
same,Potency,[9],inactive
same,Potency,[10],inactive
same,Potency,[11],inactive
same,Potency,[19],inactive
same,Potency,[12],inactive
same,Potency,[13],inactive
same,Potency,[14],inactive
same,Potency,[15],inactive
same,Potency,[16],inactive
same,Potency,[17],inactive
same,Potency,[18],inactive
Cc1ccc(N/N=c2\c(=O)cc/c(=N\Nc3ccc(S(=O)(=O)O)cc3)c2=O)c(C)c1,Potency,[1],inactive
same,Potency,[2],inactive
same,Potency,[3],inactive
same,Potency,[4],61.1 µM (active)
same,Potency,[5],inactive
same,Potency,[7],inactive
same,Potency,[8],inactive
same,Potency,[9],inactive
same,Potency,[10],inactive
same,Potency,[11],inactive
same,Potency,[19],inactive
same,Potency,[12],inactive
same,Potency,[13],inactive
same,Potency,[14],inactive
same,Potency,[15],inactive
same,Potency,[16],inactive
same,Potency,[17],inactive
